# The supplement of paper PMC4466140
# Biological target: AgAbp1
# Experiment: SPOT peptide array binding signal intensity (averaged, normalized) (arbitrary units (background-subtracted, floor 0; scale differs between SH3 domains)); higher = stronger binding of the SH3 domain to the peptide
# Method in brief: (§1)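 Detection of bound protein relied on anti-GST antibody, an HRP anti-mouse secondary and luminol, with imaging and quantification in Genespotter. The bound protein was GST-fused SH3 domains from four yeast species, incubated at 10 μg/ml overnight at 4°C in TBS-based blocking buffer on cellulose membranes carrying synthetic 15-mer peptides with cysteines replaced by serines. Binding signal is normalized, background-subtracted spot intensity averaged over replicates, in arbitrary units that differ between domains.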
row,Binder,SPOT peptide array binding signal intensity
1,LLIRWLILMPLVGSR,19.5

# Biological target: AgBbc1
# Experiment: as above
# Method in brief: as §1
row,Binder,SPOT peptide array binding signal intensity
1,LLIRWLILMPLVGSR,29.5

# Biological target: AgBem1-D1
# Experiment: as above
# Method in brief: as §1
row,Binder,SPOT peptide array binding signal intensity
1,LLIRWLILMPLVGSR,284

# Biological target: AgBzz1-D1
# Experiment: as above
# Method in brief: as §1
row,Binder,SPOT peptide array binding signal intensity
1,LLIRWLILMPLVGSR,39

# Biological target: AgBzz1-D2
# Experiment: as above
# Method in brief: as §1
row,Binder,SPOT peptide array binding signal intensity
1,LLIRWLILMPLVGSR,62

# Biological target: AgCyk3
# Experiment: as above
# Method in brief: as §1
row,Binder,SPOT peptide array binding signal intensity
1,LLIRWLILMPLVGSR,24.5

# Biological target: AgFus1
# Experiment: as above
# Method in brief: as §1
row,Binder,SPOT peptide array binding signal intensity
1,LLIRWLILMPLVGSR,3190

# Biological target: AgHof1
# Experiment: as above
# Method in brief: as §1
row,Binder,SPOT peptide array binding signal intensity
1,LLIRWLILMPLVGSR,53

# Biological target: AgHse1
# Experiment: as above
# Method in brief: as §1
row,Binder,SPOT peptide array binding signal intensity
1,LLIRWLILMPLVGSR,2550

# Biological target: AgLsb1
# Experiment: as above
# Method in brief: as §1
row,Binder,SPOT peptide array binding signal intensity
1,LLIRWLILMPLVGSR,2.5

# Biological target: AgLsb4
# Experiment: as above
# Method in brief: as §1
row,Binder,SPOT peptide array binding signal intensity
1,LLIRWLILMPLVGSR,1800

# Biological target: AgMyo5
# Experiment: as above
# Method in brief: as §1
row,Binder,SPOT peptide array binding signal intensity
1,LLIRWLILMPLVGSR,4.5

# Biological target: AgNbp2
# Experiment: as above
# Method in brief: as §1
row,Binder,SPOT peptide array binding signal intensity
1,LLIRWLILMPLVGSR,722

# Biological target: AgRvs167
# Experiment: as above
# Method in brief: as §1
row,Binder,SPOT peptide array binding signal intensity
1,LLIRWLILMPLVGSR,26.5

# Biological target: AgSho1
# Experiment: as above
# Method in brief: as §1
row,Binder,SPOT peptide array binding signal intensity
1,LLIRWLILMPLVGSR,1270

# Biological target: AgSla1-D1-D2
# Experiment: as above
# Method in brief: as §1
row,Binder,SPOT peptide array binding signal intensity
1,LLIRWLILMPLVGSR,41

# Biological target: AgSla1-D3
# Experiment: as above
# Method in brief: as §1
row,Binder,SPOT peptide array binding signal intensity
1,LLIRWLILMPLVGSR,5

# Biological target: CaAbp1-D1
# Experiment: as above
# Method in brief: as §1
row,Binder,SPOT peptide array binding signal intensity
1,LLIRWLILMPLVGSR,334

# Biological target: CaAbp1-D2
# Experiment: as above
# Method in brief: as §1
row,Binder,SPOT peptide array binding signal intensity
1,LLIRWLILMPLVGSR,321

# Biological target: CaBbc1
# Experiment: as above
# Method in brief: as §1
row,Binder,SPOT peptide array binding signal intensity
1,LLIRWLILMPLVGSR,68

# Biological target: CaBem1-D1
# Experiment: as above
# Method in brief: as §1
row,Binder,SPOT peptide array binding signal intensity
1,LLIRWLILMPLVGSR,125

# Biological target: CaBzz1-D1
# Experiment: as above
# Method in brief: as §1
row,Binder,SPOT peptide array binding signal intensity
1,LLIRWLILMPLVGSR,222

# Biological target: CaBzz1-D2
# Experiment: as above
# Method in brief: as §1
row,Binder,SPOT peptide array binding signal intensity
1,LLIRWLILMPLVGSR,109

# Biological target: CaCyk3
# Experiment: as above
# Method in brief: as §1
row,Binder,SPOT peptide array binding signal intensity
1,LLIRWLILMPLVGSR,48

# Biological target: CaFus1
# Experiment: as above
# Method in brief: as §1
row,Binder,SPOT peptide array binding signal intensity
1,LLIRWLILMPLVGSR,5090

# Biological target: CaHof1
# Experiment: as above
# Method in brief: as §1
row,Binder,SPOT peptide array binding signal intensity
1,LLIRWLILMPLVGSR,1.25

# Biological target: CaHse1
# Experiment: as above
# Method in brief: as §1
row,Binder,SPOT peptide array binding signal intensity
1,LLIRWLILMPLVGSR,875

# Biological target: CaLsb1
# Experiment: as above
# Method in brief: as §1
row,Binder,SPOT peptide array binding signal intensity
1,LLIRWLILMPLVGSR,26.5

# Biological target: CaLsb4
# Experiment: as above
# Method in brief: as §1
row,Binder,SPOT peptide array binding signal intensity
1,LLIRWLILMPLVGSR,191

# Biological target: CaMyo5
# Experiment: as above
# Method in brief: as §1
row,Binder,SPOT peptide array binding signal intensity
1,LLIRWLILMPLVGSR,40

# Biological target: CaNbp2
# Experiment: as above
# Method in brief: as §1
row,Binder,SPOT peptide array binding signal intensity
1,LLIRWLILMPLVGSR,1390

# Biological target: CaRvs167
# Experiment: as above
# Method in brief: as §1
row,Binder,SPOT peptide array binding signal intensity
1,LLIRWLILMPLVGSR,524

# Biological target: CaRvs167-3
# Experiment: as above
# Method in brief: as §1
row,Binder,SPOT peptide array binding signal intensity
1,LLIRWLILMPLVGSR,780

# Biological target: CaSho1
# Experiment: as above
# Method in brief: as §1
row,Binder,SPOT peptide array binding signal intensity
1,LLIRWLILMPLVGSR,3580

# Biological target: CaSla1-D1-D2
# Experiment: as above
# Method in brief: as §1
row,Binder,SPOT peptide array binding signal intensity
1,LLIRWLILMPLVGSR,30

# Biological target: CaSla1-D3
# Experiment: as above
# Method in brief: as §1
row,Binder,SPOT peptide array binding signal intensity
1,LLIRWLILMPLVGSR,397

# Biological target: ScAbp1
# Experiment: as above
# Method in brief: as §1
row,Binder,SPOT peptide array binding signal intensity
1,LLIRWLILMPLVGSR,35

# Biological target: ScBbc1
# Experiment: as above
# Method in brief: as §1
row,Binder,SPOT peptide array binding signal intensity
1,LLIRWLILMPLVGSR,1.5

# Biological target: ScBem1-D1
# Experiment: as above
# Method in brief: as §1
row,Binder,SPOT peptide array binding signal intensity
1,LLIRWLILMPLVGSR,60

# Biological target: ScBzz1-D1
# Experiment: as above
# Method in brief: as §1
row,Binder,SPOT peptide array binding signal intensity
1,LLIRWLILMPLVGSR,37

# Biological target: ScBzz1-D2
# Experiment: as above
# Method in brief: as §1
row,Binder,SPOT peptide array binding signal intensity
1,LLIRWLILMPLVGSR,240

# Biological target: ScCyk3
# Experiment: as above
# Method in brief: as §1
row,Binder,SPOT peptide array binding signal intensity
1,LLIRWLILMPLVGSR,122

# Biological target: ScFus1
# Experiment: as above
# Method in brief: as §1
row,Binder,SPOT peptide array binding signal intensity
1,LLIRWLILMPLVGSR,3690

# Biological target: ScHof1
# Experiment: as above
# Method in brief: as §1
row,Binder,SPOT peptide array binding signal intensity
1,LLIRWLILMPLVGSR,0.25

# Biological target: ScHse1
# Experiment: as above
# Method in brief: as §1
row,Binder,SPOT peptide array binding signal intensity
1,LLIRWLILMPLVGSR,2940

# Biological target: ScLsb1
# Experiment: as above
# Method in brief: as §1
row,Binder,SPOT peptide array binding signal intensity
1,LLIRWLILMPLVGSR,11

# Biological target: ScLsb2
# Experiment: as above
# Method in brief: as §1
row,Binder,SPOT peptide array binding signal intensity
1,LLIRWLILMPLVGSR,33

# Biological target: ScLsb3
# Experiment: as above
# Method in brief: as §1
row,Binder,SPOT peptide array binding signal intensity
1,LLIRWLILMPLVGSR,850

# Biological target: ScLsb4
# Experiment: as above
# Method in brief: as §1
row,Binder,SPOT peptide array binding signal intensity
1,LLIRWLILMPLVGSR,150

# Biological target: ScMyo3
# Experiment: as above
# Method in brief: as §1
row,Binder,SPOT peptide array binding signal intensity
1,LLIRWLILMPLVGSR,5

# Biological target: ScMyo5
# Experiment: as above
# Method in brief: as §1
row,Binder,SPOT peptide array binding signal intensity
1,LLIRWLILMPLVGSR,7

# Biological target: ScNbp2
# Experiment: as above
# Method in brief: as §1
row,Binder,SPOT peptide array binding signal intensity
1,LLIRWLILMPLVGSR,566

# Biological target: ScPex13
# Experiment: as above
# Method in brief: as §1
row,Binder,SPOT peptide array binding signal intensity
1,LLIRWLILMPLVGSR,65.2

# Biological target: ScRvs167
# Experiment: as above
# Method in brief: as §1
row,Binder,SPOT peptide array binding signal intensity
1,LLIRWLILMPLVGSR,19.3

# Biological target: ScSho1
# Experiment: as above
# Method in brief: as §1
row,Binder,SPOT peptide array binding signal intensity
1,LLIRWLILMPLVGSR,2890

# Biological target: ScSla1-D1-D2
# Experiment: as above
# Method in brief: as §1
row,Binder,SPOT peptide array binding signal intensity
1,LLIRWLILMPLVGSR,23

# Biological target: ScSla1-D3
# Experiment: as above
# Method in brief: as §1
row,Binder,SPOT peptide array binding signal intensity
1,LLIRWLILMPLVGSR,132

# Biological target: SpAbp1-D1
# Experiment: as above
# Method in brief: as §1
row,Binder,SPOT peptide array binding signal intensity
1,LLIRWLILMPLVGSR,248

# Biological target: SpBbc1
# Experiment: as above
# Method in brief: as §1
row,Binder,SPOT peptide array binding signal intensity
1,LLIRWLILMPLVGSR,22.8

# Biological target: SpBzz1-D1
# Experiment: as above
# Method in brief: as §1
row,Binder,SPOT peptide array binding signal intensity
1,LLIRWLILMPLVGSR,300

# Biological target: SpBzz1-D2
# Experiment: as above
# Method in brief: as §1
row,Binder,SPOT peptide array binding signal intensity
1,LLIRWLILMPLVGSR,13.5
2,AERNYAPRLPRRETS,4.5

# Biological target: SpCyk3
# Experiment: as above
# Method in brief: as §1
row,Binder,SPOT peptide array binding signal intensity
1,LLIRWLILMPLVGSR,25
2,AERNYAPRLPRRETS,2

# Biological target: SpHof1
# Experiment: as above
# Method in brief: as §1
row,Binder,SPOT peptide array binding signal intensity
1,LLIRWLILMPLVGSR,306
2,AERNYAPRLPRRETS,49.2

# Biological target: SpHof1-2
# Experiment: as above
# Method in brief: as §1
row,Binder,SPOT peptide array binding signal intensity
1,LLIRWLILMPLVGSR,75.2
2,AERNYAPRLPRRETS,10.2

# Biological target: SpHof1-3
# Experiment: as above
# Method in brief: as §1
row,Binder,SPOT peptide array binding signal intensity
1,LLIRWLILMPLVGSR,2420
2,AERNYAPRLPRRETS,197

# Biological target: SpHse1
# Experiment: as above
# Method in brief: as §1
row,Binder,SPOT peptide array binding signal intensity
1,LLIRWLILMPLVGSR,2700
2,AERNYAPRLPRRETS,85.5

# Biological target: SpLsb1
# Experiment: as above
# Method in brief: as §1
row,Binder,SPOT peptide array binding signal intensity
1,LLIRWLILMPLVGSR,2
2,AERNYAPRLPRRETS,177

# Biological target: SpLsb4
# Experiment: as above
# Method in brief: as §1
row,Binder,SPOT peptide array binding signal intensity
1,LLIRWLILMPLVGSR,341
2,AERNYAPRLPRRETS,3100

# Biological target: SpMyo1
# Experiment: as above
# Method in brief: as §1
row,Binder,SPOT peptide array binding signal intensity
1,LLIRWLILMPLVGSR,18
2,AERNYAPRLPRRETS,11.5

# Biological target: SpNbp2
# Experiment: as above
# Method in brief: as §1
row,Binder,SPOT peptide array binding signal intensity
1,LLIRWLILMPLVGSR,1450
2,AERNYAPRLPRRETS,≤ 0

# Biological target: SpPex13
# Experiment: as above
# Method in brief: as §1
row,Binder,SPOT peptide array binding signal intensity
1,LLIRWLILMPLVGSR,232
2,AERNYAPRLPRRETS,3.5

# Biological target: SpRvs167
# Experiment: as above
# Method in brief: as §1
row,Binder,SPOT peptide array binding signal intensity
1,LLIRWLILMPLVGSR,37.7
2,AERNYAPRLPRRETS,1930

# Biological target: SpSla1-D1-D2
# Experiment: as above
# Method in brief: as §1
row,Binder,SPOT peptide array binding signal intensity
1,LLIRWLILMPLVGSR,≤ 0
2,AERNYAPRLPRRETS,≤ 0

# Biological target: SpSla1-D3
# Experiment: as above
# Method in brief: as §1
row,Binder,SPOT peptide array binding signal intensity
1,LLIRWLILMPLVGSR,120
2,AERNYAPRLPRRETS,≤ 0
